PubChem BioAssay (NCI)
Values joined by “and” are separate entries in the source; they are usually repeats but may differ in a detail not shown here. Equal entries are not always repeated. This is part of a sample that, as a whole, favours compounds with a hit. Of some 83,000 tested, about 20% had one in any assay.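 In brief: 96-well plates, 48 h treatment, single concentration, percent growth endpoint.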 Active and inactive are the calls of the source. Rule for the calls: active = growth percent below 10; inactive = the rest.

Key:
Assay in all cases: NCI-60 one-dose screen, 48 h (100 = growth as untreated, 0 = no growth, -100 = all killed)
Settings in all cases: 10 µM unless noted
NCI-H23 lung = tested on: NCI-H23 lung
NCI-H226 lung = tested on: NCI-H226 lung
NCI-H322M lung = tested on: NCI-H322M lung
HOP-62 NSCLC = tested on: HOP-62 NSCLC
NCI-H460 lung = tested on: NCI-H460 lung
HOP-92 NSCLC = tested on: HOP-92 NSCLC
NCI-H522 lung = tested on: NCI-H522 lung
A549/ATCC NSCLC = tested on: A549/ATCC NSCLC
786-0 renal = tested on: 786-0 renal
COLO 205 colon = tested on: COLO 205 colon
DU-145 prostate = tested on: DU-145 prostate
K-562 leukemia = tested on: K-562 leukemia
MALME-3M melanoma = tested on: MALME-3M melanoma
MDA-MB-231 breast = tested on: MDA-MB-231 breast
RXF 393 renal = tested on: RXF 393 renal
SF-268 CNS = tested on: SF-268 CNS
SF-295 CNS = tested on: SF-295 CNS
SF-539 CNS = tested on: SF-539 CNS
UACC-257 melanoma = tested on: UACC-257 melanoma
M14 melanoma = tested on: M14 melanoma

Measured: growth

Nc1nc(Nc2ccc(F)cc2)nn1C(=O)c1cc(Cl)ccc1Cl
inactive: NCI-H23 lung 71.9% | NCI-H226 lung 80.9% | NCI-H322M lung 66.4% | HOP-62 NSCLC 85.4% | NCI-H460 lung 69.4% | HOP-92 NSCLC 75.1% | NCI-H522 lung 87.8% | A549/ATCC NSCLC 75.2% | 786-0 renal 72.9% | COLO 205 colon 83.8% | DU-145 prostate 78.8% | K-562 leukemia 97.4% | MALME-3M melanoma 108% | MDA-MB-231 breast 88.2% | RXF 393 renal 21.8% | SF-268 CNS 74.9% | SF-295 CNS 94.3% | SF-539 CNS 72.8% | UACC-257 melanoma 106% | M14 melanoma 86.8%

COc1ccc(C2=C(CN)C(O)NC(=NCC(=O)c3ccc4ccccc4c3)N2)cc1 (stereo not given)
inactive: NCI-H23 lung 103% | NCI-H226 lung 100% | NCI-H322M lung 104% | HOP-62 NSCLC 98.7% | NCI-H460 lung 114% | HOP-92 NSCLC 113% | NCI-H522 lung 86% | A549/ATCC NSCLC 95.5% | 786-0 renal 98.5% | COLO 205 colon 87.4% | DU-145 prostate 107% | K-562 leukemia 102% | MALME-3M melanoma 101% | MDA-MB-231 breast 103% | RXF 393 renal 112% | SF-268 CNS 94.1% | SF-295 CNS 98.4% | SF-539 CNS 90.8% | UACC-257 melanoma 91.3% | M14 melanoma 95.1%

Cc1ccc(Cl)cc1N1CCN(C(=O)[C@@H]2C[C@@H]2c2ccc(F)cc2)CC1
inactive: NCI-H23 lung 84.2% | NCI-H226 lung 73.6% | NCI-H322M lung 93% | HOP-62 NSCLC 100% | NCI-H460 lung 99.7% | HOP-92 NSCLC 74.9% | NCI-H522 lung 69.3% | A549/ATCC NSCLC 77.7% | 786-0 renal 93.6% | COLO 205 colon 107% | DU-145 prostate 114% | K-562 leukemia 75.6% | MALME-3M melanoma 95% | MDA-MB-231 breast 102% | RXF 393 renal 103% | SF-268 CNS 90.1% | SF-295 CNS 88.9% | SF-539 CNS 95.6% | UACC-257 melanoma 95.4% | M14 melanoma 93.4%

Cc1ccc(-c2nc(C#N)c(S(=O)(=O)N(C)C)o2)cc1
inactive: NCI-H23 lung 89.2% | NCI-H226 lung 103% | NCI-H322M lung 91.1% | HOP-62 NSCLC 96.7% | NCI-H460 lung 110% | HOP-92 NSCLC 103% | A549/ATCC NSCLC 102% | 786-0 renal 96.4% | COLO 205 colon 16.7% | DU-145 prostate 103% | K-562 leukemia 12.3% | MALME-3M melanoma 52.6% | MDA-MB-231 breast 88.1% | RXF 393 renal 105% | SF-268 CNS 104% | SF-295 CNS 100% | SF-539 CNS 102% | UACC-257 melanoma 94.8% | M14 melanoma 64.3%
active: NCI-H522 lung -0.0776%

O=C(O)C1C2CCC1C(O)C2 (stereo not given)
inactive: NCI-H23 lung 99.1% and 99.6% | NCI-H226 lung 94.5% | NCI-H322M lung 115% and 97.6% | HOP-62 NSCLC 87.9% and 112% | NCI-H460 lung 112% and 111% | HOP-92 NSCLC 108% and 97.6% | NCI-H522 lung 87.6% and 98.6% | A549/ATCC NSCLC 102% and 100% | 786-0 renal 98.2% and 96.5% | COLO 205 colon 102% and 106% | DU-145 prostate 100% and 108% | K-562 leukemia 107% and 92.7% | MALME-3M melanoma 109% and 86.3% | MDA-MB-231 breast 103% and 113% | RXF 393 renal 111% and 116% | SF-268 CNS 97.7% and 101% | SF-295 CNS 108% and 121% | SF-539 CNS 94.9% and 101% | UACC-257 melanoma 100% and 103% | M14 melanoma 98.8% and 95.4%

O=C(Nc1ncc(Cc2cccc(C(F)(F)F)c2)s1)c1ccc(-n2cnnn2)cc1
inactive: NCI-H23 lung 55% | NCI-H226 lung 69.3% | NCI-H322M lung 86.1% | HOP-62 NSCLC 104% | NCI-H460 lung 30.5% | HOP-92 NSCLC 86.2% | NCI-H522 lung 54.5% | A549/ATCC NSCLC 34.4% | 786-0 renal 66.1% | COLO 205 colon 121% | DU-145 prostate 60.3% | K-562 leukemia 21% | MALME-3M melanoma 62.6% | MDA-MB-231 breast 96.9% | RXF 393 renal 103% | SF-268 CNS 55.4% | SF-295 CNS 32.2% | SF-539 CNS 47.9% | UACC-257 melanoma 46.8% | M14 melanoma 41.4%

C=CCNC(=O)Cc1c(-c2ccc(OC)cc2)oc2c(OC)c3c(c(OC)c12)OCO3
inactive: NCI-H23 lung 96.2% | NCI-H226 lung 101% | NCI-H322M lung 97.9% | HOP-62 NSCLC 105% | NCI-H460 lung 102% | HOP-92 NSCLC 114% | NCI-H522 lung 92.7% | A549/ATCC NSCLC 95.2% | 786-0 renal 104% | COLO 205 colon 117% | DU-145 prostate 104% | K-562 leukemia 102% | MALME-3M melanoma 106% | MDA-MB-231 breast 91.1% | RXF 393 renal 90.8% | SF-268 CNS 96.2% | SF-295 CNS 106% | SF-539 CNS 103% | UACC-257 melanoma 105% | M14 melanoma 101%

COc1cc(-c2[nH]ncc2Nc2ccc(Cl)cc2)cc(OC)c1OC
inactive: NCI-H23 lung 55.5% | NCI-H226 lung 73.2% | NCI-H322M lung 64.2% | HOP-62 NSCLC 50.1% | NCI-H460 lung 73.6% | HOP-92 NSCLC 60% | NCI-H522 lung 51.5% | A549/ATCC NSCLC 67.6% | 786-0 renal 64.3% | COLO 205 colon 107% | DU-145 prostate 102% | K-562 leukemia 47.2% | MALME-3M melanoma 69.4% | MDA-MB-231 breast 62.6% | RXF 393 renal 89.4% | SF-268 CNS 84.5% | SF-295 CNS 42.7% | SF-539 CNS 70.1% | UACC-257 melanoma 64.6% | M14 melanoma 71.3%

CC[C@H](C)[C@H](NC(=O)[C@H](CCCCN)NC(=O)[C@H](CCCCN)NC(=O)[C@@H](NC(=O)[C@@H](NC(=O)[C@@H](N)Cc1cnc[nH]1)[C@@H](C)CC)[C@@H](C)CC)C(=O)N[C@@H](CCCNC(=N)N)C(=O)N[C@H](C(=O)N[C@@H](Cc1c[nH]c2ccccc12)C(=O)N[C@@H](Cc1ccc(O)cc1)C(=O)N[C@@H](CCCNC(=N)N)C(=O)N[C@@H](CCCCN)C(=O)N[C@@H](C)C(=O)N[C@@H](Cc1c[nH]c2ccccc12)C(=O)N[C@@H](Cc1cnc[nH]1)C(=O)N[C@H](C(=O)N[C@@H](CC(C)C)C(=O)NCC(=O)N[C@@H](CCCCN)C(=O)N[C@H](C(N)=O)C(C)C)C(C)C)[C@@H](C)O
inactive: NCI-H23 lung 17.2% | NCI-H226 lung 29.8% | NCI-H322M lung 25.1% | HOP-62 NSCLC 35.9% | HOP-92 NSCLC 56.7% | NCI-H522 lung 45.9% | A549/ATCC NSCLC 39.2% | DU-145 prostate 30.7% | K-562 leukemia 67.9% | MDA-MB-231 breast 10.9% | RXF 393 renal 23.4% | SF-295 CNS 24.5% | UACC-257 melanoma 67.8%
active: NCI-H460 lung 7.38% | 786-0 renal -28.3% | COLO 205 colon -54.8% | MALME-3M melanoma 4.7% | SF-268 CNS -12.7% | SF-539 CNS -12.2% | M14 melanoma -12%

O=C1N=c2ccccc2=C1c1sc(=S)n(C2CC(=O)N(c3ccc(Cl)cc3)C2=O)c1O (stereo not given)
inactive: NCI-H23 lung 99.2% | NCI-H226 lung 92% | NCI-H322M lung 104% | HOP-62 NSCLC 93.2% | NCI-H460 lung 102% | HOP-92 NSCLC 98.6% | NCI-H522 lung 97.1% | A549/ATCC NSCLC 107% | 786-0 renal 102% | COLO 205 colon 118% | DU-145 prostate 106% | K-562 leukemia 94.4% | MALME-3M melanoma 102% | MDA-MB-231 breast 101% | RXF 393 renal 116% | SF-268 CNS 102% | SF-295 CNS 104% | SF-539 CNS 101% | UACC-257 melanoma 105% | M14 melanoma 98.7%

CN1CCN(Cc2ccc(NC(=O)c3cccc(C#Cc4c(N)ncc5ccc(F)cc45)c3)cc2C(F)(F)F)CC1
active: NCI-H23 lung -78.2% | NCI-H226 lung 4.59% | NCI-H322M lung 3.59% | HOP-62 NSCLC -36.4% | NCI-H460 lung -92.3% | HOP-92 NSCLC -49.4% | NCI-H522 lung -61.1% | A549/ATCC NSCLC -69.6% | 786-0 renal -83.2% | COLO 205 colon -59.6% | DU-145 prostate -89.9% | K-562 leukemia -29.5% | MALME-3M melanoma -54.5% | MDA-MB-231 breast -79% | RXF 393 renal -89.6% | SF-268 CNS -45.8% | SF-295 CNS -65.4% | SF-539 CNS -94.5% | UACC-257 melanoma -62.5% | M14 melanoma -71%

O=C(NNC(=S)Nc1ccccc1)c1ccncc1
inactive: NCI-H23 lung 102% | NCI-H226 lung 105% | NCI-H322M lung 108% | HOP-62 NSCLC 106% | NCI-H460 lung 118% | HOP-92 NSCLC 90.2% | NCI-H522 lung 97.3% | A549/ATCC NSCLC 107% | 786-0 renal 98.5% | COLO 205 colon 128% | DU-145 prostate 115% | K-562 leukemia 106% | MALME-3M melanoma 108% | MDA-MB-231 breast 111% | RXF 393 renal 114% | SF-268 CNS 105% | SF-295 CNS 110% | SF-539 CNS 100% | UACC-257 melanoma 110% | M14 melanoma 107%
